# Screening data as filed in PubChem.
# ELG1 repair inh: blocks ELG1-dependent DNA repair in HEK293T cells | HEK293T ELG1-luciferase reporter, luminescence, 16 h; DNA damage induced by 5-fluorouridine | Potency, µM (highest dose often 46.1 µM), most hits filed as inhibitors | 330,000 compounds, 2.3% hits | AID 504467; note: nearly all actives have a fitted effect of over 55% in size
#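 5-Fluorouridine DNA damage + compound/DMSO, 2,000 cells/well, 16 h, 37 °C/5% CO2. ONE-Glo, 30 min RT, luminescence. Readout = decrease in reporter signal.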
# RORg inh: ROR gamma (mouse) transcription inhibition. P51450. Drosophila S2 Gal4-RORgamma UAS-luciferase reporter, 20 h. Potency, µM (top dose mostly 53.6 µM), usual class: inhibitors. 310,000 compounds, 5.4% hits; note: nearly all actives have a fitted effect of over 60% in size
# Target sequence (P51450 whole entry, looked up, the tested form may be a part): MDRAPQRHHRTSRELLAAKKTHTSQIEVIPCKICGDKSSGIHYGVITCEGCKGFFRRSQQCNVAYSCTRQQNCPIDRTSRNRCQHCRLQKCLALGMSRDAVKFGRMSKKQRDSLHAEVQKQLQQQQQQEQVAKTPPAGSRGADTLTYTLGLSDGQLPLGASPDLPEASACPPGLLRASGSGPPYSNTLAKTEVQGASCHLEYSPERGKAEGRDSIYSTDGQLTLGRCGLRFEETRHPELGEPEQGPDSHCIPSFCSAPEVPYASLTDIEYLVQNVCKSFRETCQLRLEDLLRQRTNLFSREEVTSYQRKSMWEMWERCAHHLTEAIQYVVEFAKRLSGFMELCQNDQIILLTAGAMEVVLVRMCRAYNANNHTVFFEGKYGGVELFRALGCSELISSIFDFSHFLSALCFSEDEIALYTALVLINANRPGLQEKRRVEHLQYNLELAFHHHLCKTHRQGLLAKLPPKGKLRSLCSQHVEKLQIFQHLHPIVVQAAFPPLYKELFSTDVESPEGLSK
#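 Compounds are pin-transferred onto Drosophila Schneider cells expressing a copper-inducible Gal4–ROR gamma transactivation domain fusion. After 1 hr, copper sulfate is added to 700 uM final; luciferase is read 20 hr later.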
# MCF10A rereplic: inducers of DNA re-replication in MCF 10A breast cells | MCF 10A DNA re-replication, Hoechst nuclear intensity, 48 h | Potency, µM (doses to about 46.1 µM), actives largely listed as activators | 350,000 compounds, 2.9% hits; note: nearly all actives have a fitted effect of over 50% in size
# SW480 rerep: inducers of DNA re-replication in SW480 colon cancer cells; SW480 DNA re-replication, Hoechst DNA content imaging, 48 h; Potency, µM (doses to about 46.1 µM), hits mostly activators; 340,000 compounds, 1.8% hits; note: nearly all actives have a fitted effect of over 55% in size
#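 DNA re-replication was detected as more nuclei of elevated Hoechst intensity after 48 hr exposure to compound (23 nL pinned per well of 250 cells).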
# VP16 counter: counter-screen for ROR gamma inhibitors: Gal4-VP16 reporter | 310,000 compounds, 3.5% hits | Drosophila S2 Gal4-VP16 UAS-luciferase, luminescence, 20 h | Potency, µM (series often up to 53.6 µM), usual class: inhibitors;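 note: Gal4-VP16 expression switched on by copper sulfate through the metallothionein promoter; nearly all actives have a fitted effect of over 50% in size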
# Hits are given with their value; - = inactive; ? = inconclusive; . = no result given; [ ] = remark or other dose. Compounds with a hit are over-represented: about 10% of the library has one in this group of screens. Calls come from the whole dose curve; as a rule, active = well fitted curve in the direction sought with a large enough effect; inconclusive = small, poorly fitted or top-dose-only effect, or another doubt; inactive = no such curve, though single readings can be large; an effect the other way counts as inactive or inconclusive.
SMILES,ELG1 repair inh,RORg inh,MCF10A rereplic,SW480 rerep,VP16 counter
CCOc1ccc(-c2cn(-c3cccc(SC)c3)c(=O)[nH]2)cc1,-,-,?,?,-
Cc1cccc(OCCn2c(NC(=O)c3ccco3)nc3ccccc32)c1,-,1.4µM,-,?,2µM
CC(O)CNc1nc2c(c(=O)n(C)c(=O)n2C)n1CCc1ccccc1 (stereo not given),?,-,-,-[9.22 µM],-
Cc1cc(C)c2sc(NNC(=O)C3COc4ccccc4O3)nc2c1 (stereo not given),-,2.8µM,?,?,18µM
S=c1nc(Cc2ccccc2)[nH]c2ccccc12,?,2.8µM,-,-,6.3µM
NC(=S)N/N=C/c1ncc(C(F)(F)F)cc1Cl,?,0.63µM,?,?,0.5µM
O=C(CSC1=NC2(CCCCCC2)N=C1c1ccccc1)Nc1ccc2c(c1)OCCO2,?,?,-,-,-
CCCCOC(=O)c1ccc(-c2ccc(/C=N/NC(=S)NCC)o2)cc1,?,0.35µM,?,?,2.5µM
O=[N+]([O-])c1ccccc1-c1ccc(C(=S)N2CCCC2)o1,?,-,-,8.2µM,-
COCC(=O)N(CCc1ccc(OC)c(OC)c1)Cc1nc2ccccc2c(=O)[nH]1,-,-,-,?,-
Cc1cc(NC(=O)CSc2nnc(-c3ccncc3)n2C)n(-c2ccccc2)n1,-,-,-,-,-
Cc1cccc(C)c1NC(=O)CN(C)CC(=O)Nc1sc2c(c1C(N)=O)CCC2,7.3µM,.,-,-,.
COc1ccccc1CCNC(=O)c1nccnc1C(=O)O,-,-,-,-,-
CCCCOCCCNC(=O)N[C@H](C(=O)OC)C(C)CC (stereo not given in full),-,-,-,-,-
COc1cc2cnc(-c3cccnc3)cc2cc1OC,-,.,-,-,.
COc1cc(C#Cc2c(-c3cncn3C)n(C)c3ccc(-c4ccc5[nH]ccc5c4)cc23)cc(OC)c1,?,.,-,?,.
CC(C)(C)c1ccc(-c2nnc(SC3CCOC3=O)n2Cc2ccccc2)cc1 (stereo not given),-,16µM,-,-,?
Cc1nc(N2CCN(C(=O)c3ccco3)CC2)c2oc3ccccc3c2n1,?,-,?,8.2µM,-
O=C(CSc1nc2ccccc2n1S(=O)(=O)c1cccc([N+](=O)[O-])c1)NCc1cccs1,?,-,-,-,-
Oc1ccc2ccccc2c1CN1CCCCC1,.,.,-,-,.
COc1ccc(NC(=S)N(CCN2CCCCC2)Cc2ccco2)cc1,-,?,?,-,-
COc1ccc(CNC(=O)CN2C(=O)NC(C)(c3ccc(Cl)cc3)C2=O)cc1 (stereo not given),-,-,-,-,-
CCC(C)(C)n1nnnc1CN1CCC(NC(=O)c2ccc(Br)cc2)CC1,?,?,-,-,-
COc1cc2[nH]c(=S)n(Cc3ccco3)c(=O)c2cc1OC,-,11.2µM,-,-,?
O=C(Cc1ccc(N2CCNC2=O)cc1)N1CCCC(Nc2cccc(F)c2)C1 (stereo not given),?,-,3.7µM,?,?
SMILES,ELG1 repair inh,RORg inh,MCF10A rereplic,SW480 rerep,VP16 counter
O=C(Cc1ccc(Br)cc1)N/N=C/c1ccc(-c2cccc(C(=O)O)c2)o1,-,-,-,-,-
Cc1ccc(OCCC(=O)Nc2ccc(F)c(Cl)c2)cc1,-,-,-,-,?
Cc1nc(NC(C)C)c2cnn(CCc3ccccc3)c2n1,?,?,20.6µM,-,-
O=C(NNc1nc2cc3c(cc2s1)OCCO3)c1ccc(F)cc1,?,2.8µM,0.26µM,-,?
Cc1ccc(C2=NNC(C(O)C(O)C(O)C(O)CO)S2)cc1 (stereo not given),?,?,-,-,-
O=C(NCCN1CCOCC1)/C(=C/c1ccco1)NC(=O)c1ccccc1,-,.,-,-,.
CCCNC(=S)NNC(=O)c1cccs1,-,-,-,?,-
COc1ccc(C(=O)NC(=S)NNC(=O)c2cnccn2)cc1,?,-,6.5µM,-,-
CCC(C)Sc1ccc(-c2nc3ccc(Cl)cn3c2NCc2ccccc2)cc1 (stereo not given),?,.,12µM,-,.
COc1ccc(C(=O)Nn2c(SCC(=O)c3ccccc3)nc3ccccc3c2=O)cc1,?,11µM,-,-,?
CCCOc1ccc(C(=O)Nc2cccnc2)cc1,?,-[1.91 µM],-,-,-
CCc1ccc(Nc2n[n+](-c3ccccc3)c(-c3ccc(OCc4ccccc4)cc3)s2)cc1,13µM,7.9µM,-,-,?
Cc1c(Cl)c(-c2n[nH]c(=S)n2-c2ccc(F)cc2)nn1C,?,12.6µM,-,-,-
Cc1cc2[nH]c(=O)cc(-c3ccccc3)n2n1,?,11µM,-,-,18µM
COc1cc(C#Cc2c(-c3cncn3C)n(C)c3ccc(-c4cc(OC)c(OC)c(OC)c4)cc23)cc(OC)c1,5.2µM,.,-,?,.
CC(=O)n1cc([C@H]2C=C(C(N)=O)O[C@@H](OCc3ccc(CO)cc3)C2)c2ccccc21,.,.,-,-,.
CCN(C(=S)NC(=O)C1CCCC1)C1CCCCC1,-,4.5µM,-,-,?
CC[C@H](C)[C@@H](C(=O)NCCCCCCCCCCC(=O)N1CCNCC1)n1cc(CCCCCN)nn1,-,.,-,?,.
Cc1ccc(S(=O)(=O)N(Cc2ccccc2)c2ccccc2C(=O)NCc2cccnc2)cc1,-,-,-,?,-
COc1ccccc1Nc1nc(N)nc(CSC(=S)N2CCCCC2C)n1 (stereo not given),-,7.9µM,?,-,7.1µM
CCCC(=O)NC(c1ccc2c(c1)OCO2)c1cc(Cl)c2cccnc2c1O (stereo not given),-,1.41µM,?,?,1.26µM
O=C(O)/C=C/C(=O)Nc1ccccc1SC(F)(F)F,-,-,-,-,10µM
O=C(CN1C(=O)CCC1=O)Nc1nc(-c2ccc3ccccc3c2)cs1,?,?,1.5µM,-,?
COc1ccc(Oc2nc3c(c(=O)n(C)c(=O)n3C)n2Cc2ccccc2)cc1,-,-,-,-,-
CN1C(=O)/C(=C/c2ccccc2OCc2cccc(F)c2)NC1=S,?,4µM,-,-,3.2µM
SMILES,ELG1 repair inh,RORg inh,MCF10A rereplic,SW480 rerep,VP16 counter
CC(C)OC(=O)c1c(NC(=O)c2ccco2)sc2c1CCCCC2,-,-,16µM,-,-
COCC(=O)N1CCC(n2nccc2NC(=O)CCOc2ccccc2)CC1,?,-,-,-,-
COC(=O)c1cc(C(=O)N2CCN(c3cccc(Cl)c3)CC2)cc([N+](=O)[O-])c1,?,-,?,0.73µM,-
Cc1ncc(CO)c(/C=N/NC(=O)c2ccccc2Br)c1O,?,10µM,-,?,17.8µM
C=CCOC(=O)/C=C/NC(=O)/C=C/C=C/CCCCCCCC(C)O (stereo not given),.,-[10 µM],.,.,-[10 µM]
COc1ccc(C(=O)NNC(=O)c2ccc(C(C)(C)C)cc2)cc1,-,-,-,-,-
COc1ccc(N2CC(C(=O)N/N=C/c3cc([N+](=O)[O-])ccc3O)CC2=O)cc1 (stereo not given),?,5.62µM,?,?,17.8µM
COc1ccc(NC(=S)Nc2cccc(C)n2)cc1,-,?,-,-,4.5µM
Cc1nn(C)c(C(=O)Sc2cccc(Cl)c2)c1[N+](=O)[O-],-,-,18.4µM,?,-
